{"source": "PubChem BioAssay"}
{"test_system": "Noggin (protein binding on small-molecule microarray)", "assay": "Noggin binders on small-molecule microarray, primary screen, biochemical, 635/667 nm fluorescence (AID 1095);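 note: score merges 667 nm feature fluorescence with signal to noise over triplicate slides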", "conditions": "635 nm fluorescence, higher = more signal"}
{"compound": "COC(=O)C(CC#Cc1ccc2c(c1)[C@]1(C(=O)N2)[C@H](C(=O)N2CCN(c3ncccn3)CC2)[C@H]2C(=O)O[C@H](c3ccccc3)[C@H](c3ccccc3)N2[C@@H]1c1ccc(OCCO)cc1)C(=O)OC", "composite z-score": 1.3}
{"compound": "COCCOC(=O)N1C(=O)[C@@]2(c3cc(C#CC4=CCCCC4)ccc31)[C@H](c1ccccc1OCCO)N1[C@H](c3ccccc3)[C@H](c3ccccc3)OC(=O)[C@H]1[C@@H]2C(=O)N1CCCCCCC1", "composite z-score": 0.766}
{"compound": "CCOC(=O)C[C@H]1[C@H](OC(=O)c2ccc(C(=O)c3ccccc3)cc2)[C@@H](NC(=O)Cc2ccc(OC)cc2)c2cc(OCCCO)ccc2N1C(=O)c1ccccc1", "composite z-score": 0.359}
{"compound": "C=CC[C@@]1(C(=O)N2CCOCC2)N=C(c2ccc(OCCCO)cc2)O[C@@H]1c1ccccc1CN=[N+]=[N-]", "composite z-score": 0.355}
{"compound": "NC(=O)NCC#Cc1ccc2c(c1)[C@]1(C(=O)N2)[C@H](C(=O)NC[C@H](O)c2ccccc2)[C@H]2C(=O)O[C@H](c3ccccc3)[C@H](c3ccccc3)N2[C@@H]1c1ccc(OCCO)cc1", "composite z-score": -0.0728}
{"compound": "C=C(COC)/C(=C/C[C@H](OC(=O)c1ccncc1)c1ccccc1OCCO)c1cnc2ccccc2c1", "composite z-score": 1.44}
{"compound": "[N-]=[N+]=Nc1ccccc1C[C@]1(C(N)=O)N=C(c2ccc(OCCCO)cc2)O[C@H]1c1ccccc1N=[N+]=[N-]", "composite z-score": -0.306}
{"compound": "CN1C(=O)C2C=CC(C(O)c3ccccn3)N(N(c3ccccc3)c3ccccc3)C2C1=O", "note": "(stereo not given)", "composite z-score": -0.112}
{"compound": "NCCCCCCNC(=O)[C@@H]1C[C@@H]2C(=O)N[C@@H](CCCCN)C(=O)N2[C@@H]1c1cccc(OCCO)c1", "composite z-score": 0.763}
{"compound": "O=C1N(Cc2ccccc2)c2ccccc2[C@@H]2OC(c3ccc(OCCCO)cc3)=N[C@]12Cc1ccccc1", "composite z-score": 0.307}
{"compound": "CCCCCCCCCCC(O)C1C=CC2C(=O)N(C)C(=O)C2N1NC(=O)OC(C)(C)C", "note": "(stereo not given)", "composite z-score": -0.765}
{"compound": "OCCCC1=CC(c2ccc(CN3CCCC3)cc2)N(Cc2sc3ccccc3c2Cl)CC1", "note": "(stereo not given)", "composite z-score": 0.895}
{"compound": "[N-]=[N+]=Nc1ccccc1[C@@H]1OC(c2ccc(OCCCO)cc2)=N[C@]1(Cc1ccccc1)C(=O)NCC(O)CO", "note": "(stereo not given in full)", "composite z-score": 0.244}
{"compound": "C=CCC(OC(C)=O)[C@@H]1[C@@H](N(Cc2cc3ccccc3o2)C(=O)c2ccc(-c3ccccc3)cc2)c2cc(OCCCO)ccc2N1C(=O)c1ccc2ccccc2c1", "note": "(stereo not given in full)", "composite z-score": 0.228}
{"compound": "Cc1cc(C)c(C(O)C2C=CC3C(=O)N(c4ccccc4)C(=O)C3N2Nc2ccc(C(C)C)cc2)c(C)c1", "note": "(stereo not given)", "composite z-score": -0.163}
{"compound": "COc1cc(OC)c(C(O)C2C=CC3C(=O)N(c4ccccc4)C(=O)C3N2Nc2ccccc2)cc1Br", "note": "(stereo not given)", "composite z-score": 0.0401}
{"compound": "CO[C@H]1O[C@H](CO)[C@@H](OC(=O)Nc2ccccc2-c2ccccc2)[C@H](OC(=O)Nc2ccc3c(c2)OCO3)[C@H]1OC(=O)Nc1ccc2c(c1)OCO2", "composite z-score": 0.852}
{"compound": "CC1CC/C=C\\[C@H]2OC34C=CCN(c5ccc(Cl)cc5)C(=O)[C@H]3N(CCCCCO)C(=O)[C@]4(C)C2C(=O)O1", "note": "(stereo not given in full)", "composite z-score": -1.33}
{"compound": "CC(C)N1C(=O)c2ccccc2[C@@H](C(=O)NC2CC2)[C@@H]1c1ccc(CO)cc1", "composite z-score": 0.521}
{"compound": "COCCCNC(=O)[C@@]1(Cc2ccccc2CN=[N+]=[N-])N=C(c2ccc(OCCCO)cc2)O[C@H]1c1ccccc1", "composite z-score": 1.13}
{"compound": "COc1ccc([Si](C)(C)[C@@H]2[C@@H](CCO)O[C@]3(C(=O)N(Cc4ccc(N5CCCCC5=O)cc4)c4ccccc43)[C@H]2C)cc1", "composite z-score": 0.731}
{"compound": "C=C(/C(=C/C[C@@H](OC(C)=O)c1cccc(OCCO)c1)c1cc(C(=O)OC)ccc1OC)C(C)C", "composite z-score": 0.575}
{"compound": "C=C(COC)C(=O)CC[C@@H](OC(=O)c1cccnc1)c1ccc(OCCO)cc1", "composite z-score": 0.992}
{"compound": "CN(C)c1ccc(C(O)C2C=CC3C(=O)N(c4ccccc4)C(=O)C3N2Nc2ccc([N+](=O)[O-])cc2)cc1", "note": "(stereo not given)", "composite z-score": 0.037}
{"compound": "C=C[C@@H](COC(C)=O)N(C(=O)OC(C)(C)C)S(=O)(=O)c1ccc(Br)cc1", "composite z-score": 0.841}
{"compound": "CCCC[C@@H](O)C1=C(COc2ccccc2)C[C@H]2C(=O)N(C)C(=O)[C@H]2[C@H]1CO", "composite z-score": 0.273}
{"compound": "COC(=O)c1ccc([C@H](NC(=O)c2ccco2)[C@]2(C)C[C@H]2C2CCCCC2)cc1", "composite z-score": -0.586}
{"compound": "COc1ccc(CN(C2=CC[C@@]3(C(N)=O)C(=O)C(Cl)=C(Cl)C(=O)[C@@]3(C#N)C2)S(=O)(=O)c2ccc(Br)cc2)cc1", "composite z-score": -0.0701}
{"compound": "COC(=O)c1cn(C[C@@H](Cc2ccccc2)NC(=O)N[C@H](CO)CCc2oc(C(C)=O)c(C(=O)OC)c2C(=O)OC)nn1", "composite z-score": 0.921}
{"compound": "CCOC(=O)C[C@H]1[C@H](OC(=O)c2cc3ccccc3oc2=O)[C@@H](NC(=O)c2ccc(-c3ccccc3)cc2)c2cc(OCCCO)ccc2N1C(=O)c1ccccc1", "composite z-score": 1.68}
{"compound": "COC(=O)[C@@]1(Cc2ccc(OC)cc2)[C@H]2c3cc(C(=O)N(C)C)n(C[C@H](O)CO)c3C[C@H]2CN1C(=O)c1ccccc1", "composite z-score": -0.826}
{"compound": "CC(C)[Si](C#C[Si](C(C)C)(C(C)C)C(C)C)(O[C@H](C)c1cn([C@H](CO)Cc2ccccc2)nn1)C(C)C", "composite z-score": -0.0066}
{"compound": "CCOC(=O)C1=CC[C@@H](c2ccccc2C(F)(F)F)N(S(=O)(=O)c2ccc(C)cc2)[C@H]1c1ccc(C#N)cc1", "composite z-score": 0.292}
{"compound": "C[N+](C)(C)CCCC[C@@H]1NC(=O)[C@H]2C[C@@H](C(=O)NCCCCCCN)[C@@H](c3ccc(O)cc3)N2C1=O", "composite z-score": -0.232}
{"compound": "CC(C)N1CC=CC23O[C@@H]4C=CCOC(=O)[C@@H]4[C@H]2C(=O)N(CCCO)[C@@H]3C1=O", "note": "(stereo not given in full)", "composite z-score": 0.927}
